Source: the supplement of paper PMC7366291
Where a name gives a salt, the structure may show the parent alone. ± gives the standard deviation or the standard deviation of the averaged measurements.

Key:
Details in all cases: 25 µM; exposure: 24-48 hpf
[1] = system: Danio rerio Tg(wt1b:EGFP) embryo, pronephros; experiment: glomerular separation, fold change vs DMSO control; higher = glomeruli further apart (abnormal)
Procedure, shortened: (§1)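 Each feature value is a fold change relative to the mean of same-day DMSO-treated embryos. Embryos of the Tg(wt1b:EGFP) zebrafish line, dechorionated, received 25 μM compound in 0.5% DMSO from 24 to 48 hpf at 28.5°C, in HEPES-buffered E3 with 0.003% PTU. Distances and angles were computed by a Fiji macro from 16 manually set reference points on maximum projections of dorsal pronephros images, and values beyond 2 SD of the feature mean were removed.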

[2] = system: Danio rerio Tg(wt1b:EGFP) embryo, pronephros; experiment: glomerular width (mean of left and right), fold change vs DMSO control; higher = wider glomerulus
Procedure, shortened: as §1

[3] = system: Danio rerio Tg(wt1b:EGFP) embryo, pronephros; experiment: fraction of imaged embryos annotated as normal kidney; higher = less nephrotoxic; extreme values may be limits of the assay
Procedure, shortened: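 Tricaine-anaesthetised Tg(wt1b:EGFP) zebrafish larvae were oriented dorsally in agarose-filled 96-well plates, and their pronephroi were recorded by widefield fluorescence at 470 nm in 10 z-slices. Before this, the dechorionated embryos had been exposed in 12-well plates to 25 μM compound in 0.5% DMSO and 5 mM HEPES-buffered E3 with 0.003% PTU, from 24 to 48 hpf at 28.5°C. Maximum projections were annotated manually for each embryo, and the read-out is the fraction per treatment classed as normal kidney.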

[4] = system: Danio rerio Tg(wt1b:EGFP) embryo, pronephros; experiment: pronephric angle neck segment to proximal convoluted tubule (mean of left and right), fold change vs DMSO control; higher = larger pronephric angle
Procedure, shortened: as §1

SMILES: C[C@@H](O)[C@H]1C(=O)N2C(C(=O)O)=C(S[C@@H]3CN[C@H](C(=O)N(C)C)C3)[C@H](C)[C@H]12 [Meropenem]
- glomerular separation [1]: 1.03 ± 0.35
- glomerular width [2]: 0.957 ± 0.021
- fraction of imaged embryos annotated as normal kidney [3]: 0.75
- pronephric angle neck segment [4]: 1.0113 ± 1.4e-05

SMILES: CC(=O)NS(=O)(=O)c1ccc(N)cc1 [Sulfacetamide sodic hydrate]
- glomerular separation [1]: 0.937 ± 0.25
- glomerular width [2]: 1.05 ± 0.057
- fraction of imaged embryos annotated as normal kidney [3]: 1
- pronephric angle neck segment [4]: 0.9887 ± 0.0093

SMILES: C#C[C@]1(O)CC[C@H]2[C@@H]3[C@H](C)CC4=C(CCC(=O)C4)[C@H]3CC[C@@]21C [Tibolone]
- glomerular separation [1]: 0.915 ± 0.4
- glomerular width [2]: 0.908 ± 0.019
- fraction of imaged embryos annotated as normal kidney [3]: 0.75
- pronephric angle neck segment [4]: 0.924 ± 0.078

SMILES: COc1cccc2c1C(=O)c1c(O)c3c(c(O)c1C2=O)C[C@@](O)(C(=O)CO)C[C@@H]3O[C@H]1C[C@H](N)[C@H](O)[C@H](C)O1 [Doxorubicin hydrochloride]
- glomerular separation [1]: 1.19 ± 0.75
- glomerular width [2]: 0.959 ± 0.11
- fraction of imaged embryos annotated as normal kidney [3]: 0.75
- pronephric angle neck segment [4]: 0.9779 ± 0.0016

SMILES: O=C1OC(CN2CCOCC2)CN1/N=C/c1ccc([N+](=O)[O-])o1 (centres undefined) [Furaltadone hydrochloride]
- glomerular separation [1]: 0.859 ± 0.33
- glomerular width [2]: 1.1 ± 0.021
- fraction of imaged embryos annotated as normal kidney [3]: 0.75
- pronephric angle neck segment [4]: 0.995 ± 0.015

SMILES: COc1ccc(CN(CCN(C)C)c2ccccn2)cc1 [Pyrilamine maleate]
- glomerular separation [1]: 1.29 ± 0.44
- glomerular width [2]: 1.03 ± 0.018
- fraction of imaged embryos annotated as normal kidney [3]: 0.667
- pronephric angle neck segment [4]: 1.03 ± 0.033

SMILES: COc1cc2ncnc(Nc3ccc(F)c(Cl)c3)c2cc1OCCCN1CCOCC1 [Gefitinib]
- glomerular separation [1]: 1.29 ± 0.64
- glomerular width [2]: 0.981 ± 0.034
- fraction of imaged embryos annotated as normal kidney [3]: 1
- pronephric angle neck segment [4]: 1.02 ± 0.024

SMILES: COc1ccc(OC)c(C(O)CNC(=O)CN)c1 (centres undefined) [Midodrine hydrochloride]
- glomerular separation [1]: 0.483 ± 0.2
- glomerular width [2]: 1.2 ± 0.062
- fraction of imaged embryos annotated as normal kidney [3]: 0.833
- pronephric angle neck segment [4]: 0.765 ± 0.013

SMILES: CN1CCN(CCCN2c3ccccc3Sc3ccc(S(=O)(=O)N(C)C)cc32)CC1 [Thioproperazine dimesylate]
- glomerular separation [1]: 0.945 ± 0.3
- glomerular width [2]: 0.988 ± 0.028
- fraction of imaged embryos annotated as normal kidney [3]: 0.917
- pronephric angle neck segment [4]: 0.945 ± 0.046

SMILES: NCc1ccccc1CC(=O)N[C@@H]1C(=O)N2C(C(=O)O)=C(CSc3nnnn3CC(=O)O)CS[C@H]12 [Ceforanide]
- glomerular separation [1]: 1.15 ± 0.8
- glomerular width [2]: 0.949 ± 0.091
- fraction of imaged embryos annotated as normal kidney [3]: 0.833
- pronephric angle neck segment [4]: 1.08 ± 0.038

SMILES: CC[C@@]1(O)C(=O)OCc2c1cc1n(c2=O)Cc2cc3c(CN(C)C)c(O)ccc3nc2-1 [Topotecan]
- glomerular separation [1]: 1.74 ± 0.72
- glomerular width [2]: 0.793 ± 0.022
- fraction of imaged embryos annotated as normal kidney [3]: 0.727
- pronephric angle neck segment [4]: 1.27 ± 0.062

SMILES: CN(C(=O)CN(CCO)CC(=O)N(C)C(C)(C)Cc1ccccc1)C(C)(C)Cc1ccccc1 [Oxethazaine]
- glomerular separation [1]: 0.855 ± 0.18
- glomerular width [2]: 1.1 ± 0.017
- fraction of imaged embryos annotated as normal kidney [3]: 0.727
- pronephric angle neck segment [4]: 0.94 ± 0.059

SMILES: CCCC(=O)Nc1ccc(OCC(O)CNC(C)C)c(C(C)=O)c1 (centres undefined) [Acebutolol hydrochloride]
- glomerular separation [1]: 1.43 ± 0.56
- glomerular width [2]: 1.06 ± 0.075
- fraction of imaged embryos annotated as normal kidney [3]: 0.75
- pronephric angle neck segment [4]: 0.9596 ± 0.0066

SMILES: CO[C@@H]1[C@@H](OC(N)=O)[C@@H](O)[C@H](Oc2ccc3c(O)c(NC(=O)c4ccc(O)c(CC=C(C)C)c4)c(=O)oc3c2C)OC1(C)C [Novobiocin sodium salt]
- glomerular separation [1]: 0.71 ± 0.24
- glomerular width [2]: 1.06 ± 0.038
- fraction of imaged embryos annotated as normal kidney [3]: 0.75
- pronephric angle neck segment [4]: 0.9784 ± 0.0046

SMILES: CC(=O)Oc1ccc(C(c2ccc(OC(C)=O)cc2)c2ccccn2)cc1 [Bisacodyl]
- glomerular separation [1]: 0.927 ± 0.28
- glomerular width [2]: 0.957 ± 0.038
- fraction of imaged embryos annotated as normal kidney [3]: 0.917
- pronephric angle neck segment [4]: 1.01 ± 0.016

SMILES: CC(C)(C(=O)O)c1ccc(C(O)CCCN2CCC(C(O)(c3ccccc3)c3ccccc3)CC2)cc1 (centres undefined) [Fexofenadine hydrochloride]
- glomerular separation [1]: 0.859 ± 0.33
- glomerular width [2]: 1.12 ± 0.028
- fraction of imaged embryos annotated as normal kidney [3]: 0.833
- pronephric angle neck segment [4]: 0.956 ± 0.033

SMILES: O=C(O)CNC(=O)C(CS)Cc1ccccc1 (centres undefined) [Thiorphan]
- glomerular separation [1]: 0.84 ± 0.35
- glomerular width [2]: 1.04 ± 0.036
- fraction of imaged embryos annotated as normal kidney [3]: 0.75
- pronephric angle neck segment [4]: 0.994 ± 0.017

SMILES: CCOc1cc(CC(=O)N[C@@H](CC(C)C)c2ccccc2N2CCCCC2)ccc1C(=O)O [Repaglinide]
- glomerular separation [1]: 1.44 ± 0.91
- glomerular width [2]: 0.943 ± 0.028
- fraction of imaged embryos annotated as normal kidney [3]: 0.75
- pronephric angle neck segment [4]: 1.06 ± 0.036

SMILES: CN[C@@H]1[C@@H](O[C@H]2O[C@H](CO)[C@@H](N)[C@H](O)[C@H]2O)OC2C[C@@H](N)[C@@H](O[C@H]3[C@H](O)[C@@H](O)[C@H](N)C[C@@H]3N)OC2[C@@H]1O (some centres undefined) [Apramycin]
- glomerular separation [1]: 1.1 ± 0.44
- glomerular width [2]: 0.977 ± 0.021
- fraction of imaged embryos annotated as normal kidney [3]: 0.75
- pronephric angle neck segment [4]: 0.9506 ± 0.0069

SMILES: CC[N+](C)(CC)CCOC(=O)C1c2ccccc2Oc2ccccc21 [Methantheline bromide]
- glomerular separation [1]: 0.979 ± 0.45
- glomerular width [2]: 0.996 ± 0.029
- fraction of imaged embryos annotated as normal kidney [3]: 0.917
- pronephric angle neck segment [4]: 1.045 ± 0.0066

SMILES: NS(=O)(=O)c1cc2c(cc1Cl)NC(C(Cl)Cl)NS2(=O)=O (centres undefined) [Trichlormethiazide]
- glomerular separation [1]: 0.873 ± 0.36
- glomerular width [2]: 0.992 ± 0.012
- fraction of imaged embryos annotated as normal kidney [3]: 0.75
- pronephric angle neck segment [4]: 0.899 ± 0.015

SMILES: CCCCc1cc2ccccc2c(OCCN(C)C)n1 [Dimethisoquin hydrochloride]
- glomerular separation [1]: 0.777 ± 0.2
- glomerular width [2]: 0.942 ± 0.065
- fraction of imaged embryos annotated as normal kidney [3]: 0.917
- pronephric angle neck segment [4]: 0.9905 ± 0.004

SMILES: CCOC1O[C@H]([C@@H](COCc2ccccc2)OCc2ccccc2)[C@H](OCc2ccccc2)[C@H]1O (some centres undefined) [Tribenoside]
- glomerular separation [1]: 1.42 ± 0.96
- glomerular width [2]: 0.865 ± 0.056
- fraction of imaged embryos annotated as normal kidney [3]: 0.667
- pronephric angle neck segment [4]: 1.01 ± 0.018

SMILES: Nc1nc(N)nc(-c2cc(Cl)ccc2Cl)n1 [Irsogladine maleate]
- glomerular separation [1]: 1.11 ± 0.39
- glomerular width [2]: 0.976 ± 0.016
- fraction of imaged embryos annotated as normal kidney [3]: 0.909
- pronephric angle neck segment [4]: 1.07 ± 0.029

SMILES: COc1cc2nc(N3CCN(C(=O)c4ccco4)CC3)nc(N)c2cc1OC [Prazosin hydrochloride]
- glomerular separation [1]: 0.618 ± 0.16
- glomerular width [2]: 1 ± 0.021
- fraction of imaged embryos annotated as normal kidney [3]: 0.917
- pronephric angle neck segment [4]: 1.03 ± 0.04

SMILES: C[C@@H]1C[C@H]2[C@@H]3CCC4=CC(=O)C=C[C@]4(C)[C@@]3(Cl)[C@@H](O)C[C@]2(C)[C@@]1(OC(=O)c1ccco1)C(=O)CCl [Mometasone furoate]
- glomerular separation [1]: 0.99 ± 0.37
- glomerular width [2]: 1.26 ± 0.082
- fraction of imaged embryos annotated as normal kidney [3]: 0.455
- pronephric angle neck segment [4]: 0.993 ± 0.085
